High-throughput results deposited in PubChem BioAssay by National Center for Advancing Translational Sciences (NCATS).
The list is not random: actives were taken first. Their share in the collection is about 1.2%.
pAkt inh: blocks phosphorylation of Akt; Neuro2A IGF-stimulated pAkt S473 HTRF, 20 min; hits give low values; activity change, % for hits at 50 µM; 360,000 compounds, 0.32% hits; in the data active = activity change below about -80%; inconclusive = mostly about -51% to -80%
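Neuro2A cells in DMEM with 0.5% FBS, overnight at 37 deg C, given compound at single 50 µM final, then IGF (6 nM final) for 20 min at 37 deg C. Lysed; phospho-Akt Ser473 by HTRF after 24 h, 665/615 ratio.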
gsp ag: agonists of gsp mutant (McCune-Albright syndrome) | Potency, µM (series often up to 76.9 µM), usual class: activators | AID 624287 | gsp mutant cells, cAMP HTRF, 30 min | 340,000 compounds, 0.13% hits; active = well fitted activation curve with a large enough effect; inconclusive = small, poorly fitted or top-dose-only effect, or another doubt; inactive = no such curve, though single readings can be large or run the other way; cell line not stated here;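 also: phosphodiesterase inhibitor Ro 20-1724 added with compounds to block cAMP breakdown; nearly all actives have a fitted effect of over 60% in size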
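Cells stably selected in G418 were plated at 2000/well, grown 16-24 hr, then given compounds in DMSO with the PDE inhibitor […] (300 uM solution added) for 30 min at 37C; cAMP was read by HTRF.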
RXFP1 antag: RXFP1 (human) relaxin receptor antagonism | Q9HBX9 | activity change, negative = inhibition, % at 57.5 µM | 350,000 compounds, 0.59% hits | AID 1259400 | HEK293-RXFP1, relaxin-stimulated cAMP HTRF, 30 min; hits give low values;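 active = activity change of -60% or lower, but not beyond a set lower limit; inconclusive = change between -60% and -40%, or beyond the set limit; inactive = change above -40%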
Target sequence (Q9HBX9 whole entry, looked up): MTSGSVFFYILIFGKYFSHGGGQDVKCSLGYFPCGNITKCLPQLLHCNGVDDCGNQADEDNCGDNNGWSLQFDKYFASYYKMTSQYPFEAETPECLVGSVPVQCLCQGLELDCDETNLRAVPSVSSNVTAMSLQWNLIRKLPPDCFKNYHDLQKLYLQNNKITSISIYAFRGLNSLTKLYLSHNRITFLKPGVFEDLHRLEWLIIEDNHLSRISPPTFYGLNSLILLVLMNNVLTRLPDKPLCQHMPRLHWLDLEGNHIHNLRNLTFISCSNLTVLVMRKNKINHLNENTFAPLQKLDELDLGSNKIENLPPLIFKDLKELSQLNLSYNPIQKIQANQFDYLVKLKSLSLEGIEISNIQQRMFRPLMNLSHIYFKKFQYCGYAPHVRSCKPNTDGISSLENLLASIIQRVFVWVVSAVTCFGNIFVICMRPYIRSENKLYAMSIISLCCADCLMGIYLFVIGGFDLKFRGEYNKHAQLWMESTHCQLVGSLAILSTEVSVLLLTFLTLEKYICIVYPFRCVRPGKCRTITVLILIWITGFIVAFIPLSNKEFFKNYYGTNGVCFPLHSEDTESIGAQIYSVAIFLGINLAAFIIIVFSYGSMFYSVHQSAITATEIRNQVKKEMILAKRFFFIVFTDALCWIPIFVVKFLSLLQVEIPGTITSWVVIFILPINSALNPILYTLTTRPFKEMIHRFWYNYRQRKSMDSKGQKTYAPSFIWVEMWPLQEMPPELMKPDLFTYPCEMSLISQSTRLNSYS
gsp antagonist: gsp mutant antagonism; Potency, µM (top dose mostly 76.9 µM), actives largely listed as inhibitors; 340,000 compounds, 0.4% hits; gsp-mutant cells, cAMP HTRF, 30 min; AID 624288; calls by dose curve; cell line not stated here;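 also: intracellular cAMP measured with PDE inhibitor Ro 20-1724 present during compound exposure; nearly all actives have a fitted effect of over 65% in size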
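G418-selected cells were plated in DMEM/10% FBS for 16-24 h at 37C, then treated with compounds plus the PDE inhibitor […] (300 uM solution added) for 30 min at 37C. Intracellular cAMP was measured by HTRF after 30 min lysis at room temperature.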
RXFP1 ag: activates the human relaxin receptor RXFP1. Potency, µM (titrated, usually from 57.5 µM), usual class: activators. HEK293T-RXFP1 cAMP TR-FRET, 30 min; response scale: percent of porcine relaxin response, buffer zero. 370,000 compounds, 0.3% hits. AID 2676; active = well fitted activation curve with a large enough effect; inconclusive = small, poorly fitted or top-dose-only effect; also: nearly all actives have a fitted effect of over 60% in size
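Agonist response is measured as cAMP accumulation in an RXFP1-transfected HEK293T line under PDE4 inhibition. Values are scaled between buffer-only and 29 nM porcine relaxin, and EC50s come from standard Hill equation fits.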
Each line names hits and unclear results; the compound was inactive in the other large screens.

CCc1cc(/C(Cc2ccccn2)=N\O)c(O)cc1O	gsp antagonist 35µM
N#Cc1cnc2sc3ccccc3n2c1=N	pAkt inh -118%
COC(=O)c1ccc(NC(=O)c2ccc3c(c2)C(=O)N(Cc2cccnc2)C3=O)cc1	gsp antagonist 40µM
Cc1cnc(C(=O)Nc2cccc3cccnc23)cn1	pAkt inh -109%
Cc1cc(C)nc(SCCCn2c(=O)[nH]c3ccccc32)n1	pAkt inh -125%
COCCc1ccc(OCC2CO2)cc1 (stereo unspecified)	none (no result: pAkt inh, gsp ag, gsp antagonist, RXFP1 ag)
CC(C)(C)n1nnnc1CN1CCN(C2CCCC2)CC1	pAkt inh -103%
CCc1cc(/C(Cc2cscn2)=N\O)c(O)cc1O	none
CCOC(=O)C(CC)Sc1ccc2nnc(-c3cccnc3)n2n1 (stereo unspecified)	RXFP1 ag 18µM
O=Cc1cc(N=Nc2cccc(C(=O)O)c2)ccc1O	none
COc1ccc2c(c1)CCc1c(C(=O)Nc3c(C)nn(Cc4c(Cl)cccc4Cl)c3C)noc1-2	none (no result: pAkt inh, gsp ag, gsp antagonist)
O=C(COc1ccccc1[N+](=O)[O-])OCCCOC(=O)COc1ccccc1[N+](=O)[O-]	gsp ag inconclusive
COc1cc2c(cc1NC(=O)CN(C)Cc1ccc(OC)c(OC)c1)oc1ccccc12	gsp antagonist 40µM
CCC(Oc1ccc(F)cc1)C(=O)Nc1nc2c(s1)CCCC2 (stereo unspecified)	RXFP1 antag -117 (no result: pAkt inh, gsp ag, gsp antagonist)
Cc1ccc(C(=O)CSc2nc(-c3ccccc3)nc3c2CCCC3)cc1	none (no result: pAkt inh, gsp ag, RXFP1 antag, gsp antagonist)
COc1ccc(NC(=O)Cn2c(=O)n(-c3ccc(C)cc3)c(=O)c3c2c2cc(C)ccc2n3C)cc1	none (no result: pAkt inh, gsp ag, RXFP1 antag, gsp antagonist)
Cc1ccc(NC(=O)/C(C#N)=C/c2cc(C)n(-c3ccc(Br)cc3)c2C)cc1C	RXFP1 antag -63 (no result: pAkt inh, gsp ag, gsp antagonist)
CCOC(=O)c1cc(NC(=O)CC(C)(C)CC(=O)O)ccc1N1CCCCC1	gsp antagonist 32µM
CCc1ccc(-c2nc3ccc(Br)cc3c(C(=O)O)c2C)s1	gsp ag inconclusive, RXFP1 ag 7.1µM
CCN1CCN(c2cc(-c3ccc(F)cc3)c3c(n2)CCCCCC3)CC1	none (no result: pAkt inh, gsp ag, gsp antagonist, RXFP1 ag)
CCOC(=O)c1ccc(NC(=O)C(=O)NCC2CCCO2)cc1 (stereo unspecified)	pAkt inh -108%
COc1ccc(C(=O)c2ccccc2)c2c(O)ccc(C(=O)c3ccccc3)c12	gsp antagonist 28µM (no result: pAkt inh)
CCN(CC)S(=O)(=O)c1ccc(-c2nnc(SCC(=O)N3c4ccccc4CC3C)n2CC)cc1 (stereo unspecified)	gsp antagonist 28µM
CCOc1ccc(-n2c(-c3ccc(Br)cc3)cc3c2CC(C)(C)CC3=O)cc1	none (no result: pAkt inh, gsp ag, gsp antagonist)
CCOCCCNC(=O)c1cnc2sc(N3CCCCCC3)nn2c1=O	none (no result: pAkt inh, gsp ag, gsp antagonist)
Cc1ccc(CNC(=O)CN(C)S(=O)(=O)c2ccc3c(c2)n(C)c(=O)c(=O)n3C)cc1	RXFP1 antag -68
Cc1ccc(C)c(S(=O)(=O)C(C#N)c2nc3ccccc3nc2N2CCOCC2)c1 (stereo unspecified)	gsp antagonist 25µM
CCOC(=O)c1c(C)[nH]c(-c2csc(C)n2)c1C	RXFP1 antag -67
CCOc1ccccc1NC(=O)Cn1c(=O)n(-c2ccc(C)cc2)c(=O)c2c1cnn2C	none (no result: pAkt inh, gsp ag, RXFP1 antag, gsp antagonist)
Cc1ccc(CN2C(=O)C(O)(CC(=O)c3ccc(C)cc3)c3ccccc32)cc1 (stereo unspecified)	none (no result: pAkt inh, gsp ag, gsp antagonist)
CCOc1ccc(CNC(=O)c2oc3c(c2C)-c2nn(Cc4cccc(Cl)c4)cc2CC3)cc1	RXFP1 antag -78 (no result: pAkt inh, gsp ag, gsp antagonist)
Cc1ccc2cc3cc(C(=O)N(C)c4ccccc4C)oc3nc2c1	none (no result: pAkt inh, gsp ag, gsp antagonist)
COc1cccc2[nH]c(C(=O)NCc3ccc4c(c3)CCN4C(=O)c3ccc(F)cc3)cc12	RXFP1 antag -68 (no result: pAkt inh, gsp ag, gsp antagonist)
CC[n+]1c(/C=C/c2ccc(N(C)C)cc2)ccc2ccccc21	RXFP1 antag -91, gsp antagonist inconclusive
Cc1ccc(S(=O)(=O)Nc2ccccc2N=Cc2c(F)c(F)c(F)c(F)c2F)cc1	none (no result: RXFP1 ag)
COC(=O)c1ccc(COc2ccccc2OC)o1	gsp ag inconclusive
Cc1ccc2onc(CC(=O)N(C)c3ccccc3)c2c1	none (no result: pAkt inh, gsp ag, gsp antagonist)
Cc1cnc(NC(=O)c2ccc3c(c2)C(=O)N(Cc2ccco2)C3=O)s1	pAkt inh -120%
CCOc1ccc(-c2nnc(Nc3ccc(OC)c(C(=O)N4CCCCC4)c3)c3ccccc23)cc1	gsp antagonist 35µM
Cc1coc(C)c1C(=O)CC1(O)C(=O)N(Cc2ccccc2)c2ccccc21 (stereo unspecified)	pAkt inh -95%
CCOc1ccc(Nc2nc(N)c(C(=O)c3ccccc3Cl)s2)cc1	RXFP1 ag 25µM (no result: pAkt inh, gsp ag, gsp antagonist)
O=C(Nc1ccccc1N1CCOCC1)c1ccccc1NS(=O)(=O)c1ccc(F)cc1	RXFP1 antag inconclusive
Cc1cc(Nc2cccc(C)c2C)n2cnnc2n1	none (no result: pAkt inh, gsp ag, gsp antagonist)
CC(C)CCN1C(=O)c2ccc(C(=O)Nc3ccc(Br)cc3C(=O)O)cc2C1=O	gsp antagonist 35µM
O=C(CCCl)NCCc1ccccc1	none (no result: pAkt inh, gsp ag, gsp antagonist, RXFP1 ag)
CCOc1ccc(Cn2c(O)cc(=O)[nH]c2=O)cc1	pAkt inh -117%
O=C(CSc1nc(=O)[nH]c2c1CCCC2)NCc1ccc(Cl)cc1	none (no result: pAkt inh, gsp ag, gsp antagonist)
Nc1ncccc1C(=O)OCC(=O)N1CCN(S(=O)(=O)c2ccc(Cl)cc2)CC1	none
CCNc1cc(=O)n(C)c(=O)n1C	pAkt inh -122%
O=C(CSc1nc(-c2ccco2)nc2cc(=O)[nH]n12)Nc1ccccc1F	none (no result: pAkt inh, gsp ag, gsp antagonist)
CN(C)C(=S)c1ccc2ccccc2n1	pAkt inh -120%, gsp ag inconclusive
CC(C)CCN1C(=O)c2ccc(C(=O)Nc3cc(C(=O)O)cc(C(=O)O)c3)cc2C1=O	none
Cc1cc(C)c(OCC(=O)N(Cc2ccc(N(C)C)cc2)Cc2ccco2)c(C)c1	none (no result: pAkt inh, gsp ag, gsp antagonist)
COc1cc(OC)cc(C(=O)NCCN2C(=O)S/C(=C\c3cccs3)C2=O)c1	gsp antagonist 28µM
Cc1nc2ccccn2c1/C(O)=C1\C(=O)C(=O)N(CCN(C)C)C1c1cccnc1 (stereo unspecified)	gsp ag inconclusive
Cc1c(CCC(=O)O)c(=O)oc2c(C)c3occ(-c4ccc(Cl)cc4)c3cc12	gsp antagonist 32µM
Cc1c(C(=O)Nc2ccc(F)cc2F)oc2c1-c1nn(Cc3c(F)cccc3Cl)cc1CC2	none (no result: pAkt inh, gsp ag, gsp antagonist)
CSc1ccc(C(=O)N2CCc3ccc(NC(=O)c4ccccn4)cc3C2)cc1	RXFP1 antag -69, gsp antagonist 32µM
O=C(CCSCc1cccc(Cl)c1)N1CCN(c2ccc(Cl)cc2)CC1	none (no result: pAkt inh, gsp ag, gsp antagonist)
O=C(Nc1ccc(C(F)(F)F)cc1)C(Cc1ccccc1)n1cccc1 (stereo unspecified)	none (no result: pAkt inh, gsp ag, gsp antagonist)
